In PubChem BioAssay (NCI) one finds growth data, which are given here for eight compounds.

Test systems include NCI-H23 lung; NCI-H226 lung; NCI-H322M lung; HOP-62 NSCLC; NCI-H460 lung; HOP-92 NSCLC; NCI-H522 lung; A549/ATCC NSCLC; 786-0 renal; DU-145 prostate; K-562 leukemia; MALME-3M melanoma; MDA-MB-231 breast; RXF 393 renal; SF-268 CNS; SF-295 CNS; SF-539 CNS; UACC-257 melanoma; M14 melanoma; COLO 205 colon.
Holding throughout (assay): NCI-60 one-dose screen, 48 h (100 = growth as untreated, 0 = no growth, -100 = all killed)
Common to all, as to details: 10 µM unless noted

“And” between values parts separate entries of the source, which are not always exact repeats. Equal entries are not always repeated. About 83,000 compounds went through this panel and 20% of them were active in at least one assay; those are over-represented in the sample as a whole.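 Note: values are percent growth. 100 is the growth of untreated cells, values between 100 and 0 indicate rising inhibition; between -100 and 0 indicates cell death.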 Values without a mark were called inactive. The source made the active and inactive calls. The calls were made as follows: active = growth percent below 10; inactive = the rest.

For `O=c1oc2c(Br)cc(Br)cc2cc1-c1cc(-c2ccc(-c3cc(-c4cc5cc(Br)cc(Br)c5oc4=O)nc(-c4cc5cc(Br)cc(Br)c5oc4=O)c3)cc2)cc(-c2cc3cc(Br)cc(Br)c3oc2=O)n1`, the growth was 96.5% in the assay with NCI-H23 lung; 102% with NCI-H226 lung; 97.3% in the assay with NCI-H322M lung; 104% in the assay on HOP-62 NSCLC; 105% in the assay on NCI-H460 lung; 108% in the assay with HOP-92 NSCLC. Also, the growth with NCI-H522 lung is 86.8%; in the assay on A549/ATCC NSCLC it was 105%; in the assay with 786-0 renal, 111%; with DU-145 prostate it was 112%; in the assay on K-562 leukemia, 97.9%; in the assay with MALME-3M melanoma it was 92.6%. In addition, the growth in the assay with MDA-MB-231 breast is 93.7%; with RXF 393 renal, 119%; with SF-268 CNS, 105%; in the assay with SF-295 CNS it was 106%; in the assay with SF-539 CNS it was 107%; in the assay with UACC-257 melanoma it was 109%. Also, the growth in the assay on M14 melanoma is 107%.
In the case of `CC[C@]1(O)CC2CN(CCc3c([nH]c4ccccc34)C(C(=O)OC)(c3cc4c(cc3OC)N(C=O)[C@H]3[C@@](O)(C(=O)OC)[C@H](OC(C)=O)[C@]5(CC)[C@@H]6C[C@@H]6CN6CC[C@]43[C@@H]65)C2)C1` (stereo partly specified), the growth in the assay on NCI-H23 lung is 6.32% (active); with NCI-H226 lung, 19.3%; in the assay on NCI-H322M lung, 73.9%; in the assay with HOP-62 NSCLC, 22.5%; in the assay with NCI-H460 lung it was 3.37% (active); in the assay with HOP-92 NSCLC, -0.4% (active). Besides, the growth in the assay on NCI-H522 lung is -21.4% (active); in the assay with A549/ATCC NSCLC, 17.9%; in the assay with 786-0 renal, 5.62% (active); in the assay with DU-145 prostate, -41.4% (active); in the assay on K-562 leukemia it was 27.5%; with MALME-3M melanoma it was 34.2%. For the same compound, the growth in the assay on MDA-MB-231 breast was -27.5% (active); in the assay on RXF 393 renal, 32.9%; with SF-268 CNS, 15.3%; in the assay on SF-295 CNS, -4.56% (active); in the assay on SF-539 CNS it was 0.385% (active); with UACC-257 melanoma it was 53.2%. The growth with M14 melanoma was -31.6% (active).
Consider `CC/C=C\C/C=C\C[C@H](O)C/C=C1/C(=O)C=C[C@@H]1C/C=C\CCCC(=O)OC`, for which the growth in the assay with NCI-H23 lung is -19.9% (active); in the assay on NCI-H226 lung it was -48.3% (active); with NCI-H322M lung, 10.6%; in the assay with HOP-62 NSCLC, -30.3% (active); in the assay with NCI-H460 lung, -40% (active); in the assay with HOP-92 NSCLC, -23% (active). Moreover, the growth was -52.3% (active) with NCI-H522 lung; -23.7% (active) in the assay on A549/ATCC NSCLC; -60.6% (active) with 786-0 renal; 6.78% (active) with DU-145 prostate; 3.6% (active) in the assay on K-562 leukemia; -5.8% (active) in the assay on MALME-3M melanoma. The growth is -5.48% (active) in the assay with MDA-MB-231 breast; -58.2% (active) with RXF 393 renal; 8.53% (active) with SF-268 CNS; -8.95% (active) in the assay with SF-295 CNS; 1.23% (active) in the assay with SF-539 CNS; -13.9% (active) with UACC-257 melanoma. Besides, the growth in the assay with M14 melanoma is -23% (active).
In the case of `CN1Cn2c(ccc2C(F)(F)F)C(=O)CS1(=O)=O`, the growth in the assay on NCI-H23 lung was 108%; in the assay with NCI-H226 lung it was 111%; in the assay on NCI-H322M lung, 104%; in the assay with HOP-62 NSCLC, 100%; in the assay on NCI-H460 lung it was 110%; with HOP-92 NSCLC, 102%. For the same compound, the growth is 103% with NCI-H522 lung; 108% with A549/ATCC NSCLC; 96.7% in the assay on 786-0 renal; 114% with DU-145 prostate; 110% with K-562 leukemia; 90.2% with MALME-3M melanoma. Moreover, the growth was 106% in the assay on MDA-MB-231 breast; 135% in the assay on RXF 393 renal; 108% in the assay on SF-268 CNS; 103% in the assay on SF-295 CNS; 94.3% with SF-539 CNS; 102% in the assay with UACC-257 melanoma. Moreover, the growth in the assay with M14 melanoma is 104%.
Turning to `CC1(C)C(N)=Nc2cc(OCCCCN3Cc4ccccc4C3)c(OCC3CC3)cc21`, the growth is 80.3% in the assay with NCI-H23 lung; 79.6% in the assay with NCI-H226 lung; 79.9% in the assay on NCI-H322M lung; 85.6% in the assay with HOP-62 NSCLC; 75.2% with NCI-H460 lung; 103% in the assay on HOP-92 NSCLC. Further, the growth in the assay with NCI-H522 lung is 64.2%; in the assay on 786-0 renal, 64.8%; in the assay with COLO 205 colon, -62.7% (active); in the assay on DU-145 prostate, 88.8%; in the assay on K-562 leukemia, 97.3%; in the assay on MALME-3M melanoma, 2.01% (active). The growth in the assay with MDA-MB-231 breast is 59.2%; in the assay on RXF 393 renal, 65.8%; in the assay with SF-268 CNS, 74.7%; with SF-295 CNS it was 84.8%; in the assay on SF-539 CNS it was 80.8%; in the assay with UACC-257 melanoma it was 1.07% (active).
As to `[2H]C([2H])([2H])Oc1cccc(/C=C/C(=O)/C=C(/C=C/c2cccc(OC([2H])([2H])[2H])c2OC([2H])([2H])[2H])OB(F)F)c1OC([2H])([2H])[2H]`, the growth was 69.9% in the assay on NCI-H23 lung; 95.4% in the assay with NCI-H226 lung; 106% with NCI-H322M lung; 99.5% in the assay with HOP-62 NSCLC; 96.9% in the assay on NCI-H460 lung; 102% in the assay with HOP-92 NSCLC. Also, the growth was 56.9% in the assay on NCI-H522 lung; 93.4% in the assay with A549/ATCC NSCLC; 85.2% with 786-0 renal; 88.3% with DU-145 prostate; 65.2% with K-562 leukemia; 75.9% in the assay on MALME-3M melanoma. Further, the growth in the assay on MDA-MB-231 breast is 88%; in the assay on RXF 393 renal, 121%; in the assay with SF-268 CNS, 98%; in the assay with SF-295 CNS it was 103%; with SF-539 CNS, 92.2%; with UACC-257 melanoma, 64.5%. For the same compound, the growth in the assay with M14 melanoma is 92.8%.
In the case of `CC1=CC=C(NC(=O)/C=C/c2ccccc2)CC1Nc1nccc(-c2cccnc2)n1` (stereo unspecified), the growth in the assay on NCI-H23 lung is 69%; in the assay with NCI-H226 lung it was 66%; with NCI-H322M lung, 67.2%; in the assay with HOP-62 NSCLC it was 54.8%; with NCI-H460 lung, 66.9%; in the assay on HOP-92 NSCLC, 60.3%. Besides, the growth in the assay with NCI-H522 lung is 69%; in the assay with A549/ATCC NSCLC, 42.4%; in the assay with 786-0 renal, 15.9%; in the assay on DU-145 prostate it was 30.9%; in the assay with K-562 leukemia, 10.2%; with MALME-3M melanoma, 45.2%. Besides, the growth is 51.5% in the assay on MDA-MB-231 breast; 0.475% (active) in the assay on RXF 393 renal; 54% in the assay on SF-268 CNS; 44.1% in the assay with SF-295 CNS; 14% in the assay on SF-539 CNS; 8.14% (active) in the assay with UACC-257 melanoma. In addition, in the assay on M14 melanoma, the growth was 23.7%.
Take `O=C1CCCCN1CCCCC#Cc1cccc(C#Cc2cccnc2)c1`: the growth in the assay with NCI-H23 lung is 88.5%; in the assay with NCI-H226 lung, 78.1%; in the assay on NCI-H322M lung, 180%; with HOP-62 NSCLC, 114% and 98.7%; in the assay on NCI-H460 lung it was 73%; with HOP-92 NSCLC, 31.9%. The growth was 75.7% with NCI-H522 lung; 81% in the assay with A549/ATCC NSCLC; 116% and 89.9% in the assay with 786-0 renal; 83.5% with COLO 205 colon; 109% with DU-145 prostate; 26.9% with K-562 leukemia. The growth is 249% with MALME-3M melanoma; 65.3% in the assay on MDA-MB-231 breast; 83.2% in the assay on SF-268 CNS; 79.9% in the assay on SF-295 CNS; 91.8% in the assay on SF-539 CNS; 84.4% in the assay on UACC-257 melanoma. The growth in the assay with M14 melanoma was 105%.
